{
  "source": "ChEMBL document CHEMBL3988442",
  "about": "“University of Dundee, Small-Polar-MMV Screening Library” (2021)",
  "note": "About 300 (0.45%) of roughly 67,000 compounds showed an effect of 50% or more. This is one part of a sample in which strong results are shown more often than they occur.",
  "data": [
    {"biological_target": "Polyketide synthase Pks13 (Mycobacterium tuberculosis (strain ATCC 25618 / H37Rv)) (UniProt I6X8D2)", "sequence (I6X8D2 whole entry)": "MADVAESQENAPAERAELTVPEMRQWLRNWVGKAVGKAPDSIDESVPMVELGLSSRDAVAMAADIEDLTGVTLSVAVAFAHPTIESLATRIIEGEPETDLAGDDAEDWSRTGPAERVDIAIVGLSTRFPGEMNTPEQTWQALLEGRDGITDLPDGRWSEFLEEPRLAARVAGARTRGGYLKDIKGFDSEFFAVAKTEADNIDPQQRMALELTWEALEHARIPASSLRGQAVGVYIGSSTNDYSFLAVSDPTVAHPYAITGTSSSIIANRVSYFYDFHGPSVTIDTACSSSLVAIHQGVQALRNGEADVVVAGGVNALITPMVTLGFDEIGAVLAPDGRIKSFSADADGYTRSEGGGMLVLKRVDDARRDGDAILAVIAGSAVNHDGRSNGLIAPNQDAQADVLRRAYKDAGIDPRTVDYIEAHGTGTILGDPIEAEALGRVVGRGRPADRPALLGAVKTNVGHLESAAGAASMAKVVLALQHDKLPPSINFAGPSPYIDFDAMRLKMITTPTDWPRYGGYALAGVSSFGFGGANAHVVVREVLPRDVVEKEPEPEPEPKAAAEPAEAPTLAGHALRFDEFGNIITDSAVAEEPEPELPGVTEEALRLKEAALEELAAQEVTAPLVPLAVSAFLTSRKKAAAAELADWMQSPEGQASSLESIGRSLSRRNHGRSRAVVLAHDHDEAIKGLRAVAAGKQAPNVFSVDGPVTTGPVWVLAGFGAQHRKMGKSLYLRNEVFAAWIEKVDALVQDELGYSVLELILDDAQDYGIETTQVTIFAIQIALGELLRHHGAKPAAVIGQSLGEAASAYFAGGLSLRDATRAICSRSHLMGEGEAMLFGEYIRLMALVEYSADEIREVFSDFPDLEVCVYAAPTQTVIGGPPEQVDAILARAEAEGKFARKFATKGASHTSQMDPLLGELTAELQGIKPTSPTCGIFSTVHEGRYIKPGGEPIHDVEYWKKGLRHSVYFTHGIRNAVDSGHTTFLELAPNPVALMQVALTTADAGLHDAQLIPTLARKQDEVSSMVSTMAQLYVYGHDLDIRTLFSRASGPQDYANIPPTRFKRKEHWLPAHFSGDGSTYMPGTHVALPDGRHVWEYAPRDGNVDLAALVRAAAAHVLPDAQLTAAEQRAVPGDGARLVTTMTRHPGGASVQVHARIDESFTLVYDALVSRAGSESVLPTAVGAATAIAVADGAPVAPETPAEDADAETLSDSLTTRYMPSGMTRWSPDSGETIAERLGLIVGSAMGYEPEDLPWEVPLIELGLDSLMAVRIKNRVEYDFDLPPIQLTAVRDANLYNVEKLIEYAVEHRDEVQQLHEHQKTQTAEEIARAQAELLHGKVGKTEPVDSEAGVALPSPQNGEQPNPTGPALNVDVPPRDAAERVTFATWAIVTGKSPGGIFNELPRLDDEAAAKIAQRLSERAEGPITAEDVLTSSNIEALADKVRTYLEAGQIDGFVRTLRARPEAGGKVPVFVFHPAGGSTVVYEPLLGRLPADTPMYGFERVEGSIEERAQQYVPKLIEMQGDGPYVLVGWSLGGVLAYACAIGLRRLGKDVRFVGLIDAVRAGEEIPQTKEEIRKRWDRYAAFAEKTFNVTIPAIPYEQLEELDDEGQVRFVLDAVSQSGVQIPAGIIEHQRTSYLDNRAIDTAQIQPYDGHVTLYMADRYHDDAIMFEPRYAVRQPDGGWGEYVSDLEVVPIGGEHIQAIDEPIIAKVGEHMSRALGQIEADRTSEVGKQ", "assay": "Mycobacterium tuberculosis Polyketide synthase 13 Thioesterase (PKS13)", "format": "functional", "parameters": "scale not given: in the data most compounds retested in dose-response had high values", "details": "30 µM", "units": {"Percent Effect": "%"}, "values": [
      {"smiles": "CCCn1c(N2CCCCC2)nc2c(C)nn(C)c2c1=O", "Percent Effect": 14},
      {"smiles": "c1ccc2c(c1)CN(c1ncnc3sc4c(c13)CCNC4)CCO2", "Percent Effect": 63},
      {"smiles": "CC(C)(C)c1cc(NC(=O)CN2CCC(N3CCNC3=O)CC2)on1", "Percent Effect": 80.9},
      {"smiles": "CCC(=O)NCC(=O)NCC(C)(C)c1cccc(Br)c1", "Percent Effect": 50.4},
      {"smiles": "c1ccc(CO[C@@H]2C[C@H]3CN(c4ncccn4)CCN3C2)nc1", "Percent Effect": -22},
      {"smiles": "Cc1ccc(NC(=O)c2nc3c(s2)CCCN3C(C)C)cn1", "Percent Effect": -9.2},
      {"smiles": "CN(C)C(=O)CN1C[C@@H]2CC[C@H](C1)N(C(=O)CCn1cncn1)C2", "Percent Effect": -4.82},
      {"smiles": "O=C(CC1CC1)N1C[C@H]2CCN[C@H]2C1", "Percent Effect": 1.79},
      {"smiles": "CNC(=O)[C@H]1C[C@H]2OCC[C@H]2N(Cc2cccc3ccccc23)C1", "Percent Effect": -14},
      {"smiles": "Cc1cc(C2CCCCN2C(=O)c2cccn2C)nc2nccn12", "note": "(stereo unspecified)", "Percent Effect": 8.03},
      {"smiles": "NC(=O)CCSc1ccccc1NCc1ccc(Cl)s1", "Percent Effect": 75.8},
      {"smiles": "c1ccc(-c2cc(CN3C[C@@H]4CC[C@H](C3)N(CC3CCC3)C4)on2)cc1", "Percent Effect": -48.3},
      {"smiles": "CC(C)OCc1ncn2c1CN(Cc1cccs1)CCC2", "Percent Effect": -19.5},
      {"smiles": "CC(NC(=O)NC1CC1)c1nc(-c2ccccc2)cs1", "note": "(stereo unspecified)", "Percent Effect": -2.19},
      {"smiles": "Cc1ccnc(OC[C@]23COC[C@H]2CN(C(=O)c2cnccn2)C3)n1", "Percent Effect": -10.7},
      {"smiles": "COc1ccccc1-c1ccnc2nc(N3CCCCC3)[nH]c(=O)c12", "Percent Effect": 71.7},
      {"smiles": "CC(C)OCc1ncn2c1CN(Cc1nccs1)CCC2", "Percent Effect": 54.5},
      {"smiles": "COc1cc(N2C[C@@H]3COC[C@]3(COCc3ccncc3)C2)ncn1", "Percent Effect": -5.91},
      {"smiles": "CCC(C)NC(=O)c1ccc(-c2ccco2)[nH]c1=O", "note": "(stereo unspecified)", "Percent Effect": 7.06},
      {"smiles": "c1cc(CN2CC[C@@H]3CN(c4cnccn4)C[C@@H]3C2)ccn1", "Percent Effect": -15.9},
      {"smiles": "CC(C)N(C)C[C@H]1C[C@@H]2CN(Cc3ccco3)C[C@@H]2O1", "Percent Effect": -28.7},
      {"smiles": "COc1ncccc1CN1C[C@H]2C[C@@H](C(=O)NCC3CC3)N(C)[C@H]2C1", "Percent Effect": -7.18},
      {"smiles": "O=C(c1cc(F)cc(F)c1)N1C[C@H]2CNC[C@H]2C1", "Percent Effect": -29.4},
      {"smiles": "COc1ccc2nc(C3CC3)cc(C(=O)NCCc3nnc[nH]3)c2c1", "Percent Effect": -11.9},
      {"smiles": "CCN1C[C@H]2CCN(C(=O)NC3CCCC3)CC[C@H]2S1(=O)=O", "Percent Effect": -17.8},
      {"smiles": "CN1C(=O)[C@H]2CC[C@@H]1CN(C(=O)c1sccc1S(N)(=O)=O)C2", "Percent Effect": -33.4},
      {"smiles": "O=C(Nc1ccccn1)C1CC(=O)N(Cc2ccccn2)C1", "note": "(stereo unspecified)", "Percent Effect": -26.6},
      {"smiles": "CCN(CCC(F)(F)F)C(=O)Nc1cccc(N2CCOCC2)c1", "Percent Effect": -2.57},
      {"smiles": "CCOCc1ccc(CNc2cncc(-n3cccn3)n2)cc1", "Percent Effect": -10.5},
      {"smiles": "CN(CCc1cccs1)C(=O)Nc1ccc2c(c1)C(=O)N(C)CC2", "Percent Effect": 31.9},
      {"smiles": "O[C@@]1(c2ccccn2)CC[C@H]2CN(Cc3cccc(Cl)c3Cl)C[C@H]21", "Percent Effect": -48.7},
      {"smiles": "COCCNC(=O)[C@@]12CCO[C@@H]1CCN(Cc1cc(C)on1)C2", "Percent Effect": -12.3},
      {"smiles": "CN(CCC(F)(F)F)C(=O)c1nc(S(C)(=O)=O)n2ccccc12", "Percent Effect": -23},
      {"smiles": "Cc1noc(C)c1CN1CC[C@H]2C[C@@H](c3ccncn3)O[C@@H]2C1", "Percent Effect": -34.7},
      {"smiles": "Cn1cc(C[C@H]2[C@H](N3CCOCC3)CCN2c2ncc(F)cn2)cn1", "Percent Effect": 56},
      {"smiles": "Cn1cc(CN2C[C@H]3CCC[C@@H](CNc4nccn4C)[C@H]3C2)cn1", "Percent Effect": -23.6},
      {"smiles": "O=C(COC[C@H]1CC[C@H]2[C@H](CCN2c2ncccn2)O1)N1CCCC1", "Percent Effect": -9.39},
      {"smiles": "O[C@@H]1C[C@@](CNCC2CC2)(COc2cccnc2)C[C@@H]1O", "Percent Effect": -28.2},
      {"smiles": "Cc1nc2cc(C3CCN(C(=O)c4ccccn4)CC3)nn2c(O)c1C", "Percent Effect": -23.4},
      {"smiles": "CSCC(=O)N1C[C@H]2CC[C@@H]1CN(C1Cc3ccccc3C1)C2", "Percent Effect": -8.9},
      {"smiles": "c1ccc(N2CCOCC3(CCCN(c4nccs4)C3)C2)nc1", "note": "(stereo unspecified)", "Percent Effect": 66},
      {"smiles": "Cc1cnc(N2CCC3(CCN(CC4CCCC4)C3=O)CC2)nc1", "Percent Effect": -3.7},
      {"smiles": "COc1cccc(N2CCN(C(=O)C(O)c3ccccc3Cl)CC2=O)c1", "note": "(stereo unspecified)", "Percent Effect": 55.5},
      {"smiles": "Cc1n[nH]c(C)c1CCN(C)c1ccc(-c2nc(C3CC3)no2)cn1", "Percent Effect": 62.8},
      {"smiles": "CCS(=O)(=O)N1CCc2cc(C(=O)NC)c(NCC3CC3)nc2CC1", "Percent Effect": 23.6},
      {"smiles": "CCN(C(=O)c1cnc(-c2ccc3c(c2)OCO3)s1)C1CC1", "Percent Effect": 28.9},
      {"smiles": "CCS(=O)(=O)N1C[C@@H]2CN(Cc3ccco3)CCO[C@@H]2C1", "Percent Effect": -0.26},
      {"smiles": "Cc1ncc(CN)c(-c2cn(C)c3ccccc23)n1", "Percent Effect": 140},
      {"smiles": "O=S(=O)(Nc1cnc(N2CCOCC2)nc1)c1ccc(C(F)(F)F)cc1", "Percent Effect": -20.2},
      {"smiles": "O=C1C[C@H]2CC[C@@H](CN1)N2C1CCSCC1", "Percent Effect": -1.94},
      {"smiles": "Cn1ccc(C(=O)N2CCN(c3ncccn3)CC2)cc1=O", "Percent Effect": 11.1},
      {"smiles": "CCNC(=O)c1nnc2ccc(N3CCOCC3)cc2n1", "Percent Effect": 48.2},
      {"smiles": "CC(=O)N1CCO[C@@H]2CN(C(=O)c3ccccc3)CC[C@@H]2C1", "Percent Effect": 7.28},
      {"smiles": "CN1CCc2ccc(NCc3cccs3)cc2C1=O", "Percent Effect": 126},
      {"smiles": "Cc1ccc(N2C[C@H]3CCC[C@@H](CN(C)C)[C@H]3C2)nn1", "Percent Effect": -24.5},
      {"smiles": "CCOCCCNC(=O)c1cn(C(C)(C)C)c2ncccc12", "Percent Effect": 60.2},
      {"smiles": "CCCOC(=O)N1CCc2cccc(S(=O)(=O)N3CCOCC3)c2C1", "Percent Effect": -4.05},
      {"smiles": "O=C1CC(c2ccco2)c2sc(C(=O)O)c(-c3ccccc3)c2N1", "note": "(stereo unspecified)", "Percent Effect": 65.6},
      {"smiles": "Cc1cnc(N2CCCC3(COCCN(c4nccs4)C3)C2)nc1", "note": "(stereo unspecified)", "Percent Effect": -20.9},
      {"smiles": "Cc1ncc2c(n1)CCN(CCCc1nc3ccccc3o1)C2", "Percent Effect": 0.614},
      {"smiles": "O=C1NC(c2ccccc2)=N[C@@]12CC[C@@H]1CN(Cc3nccs3)C[C@@H]12", "Percent Effect": 23.9},
      {"smiles": "CCOCC1CN(C(=O)c2cccn2C)Cc2cnn(CC3CC3)c21", "note": "(stereo unspecified)", "Percent Effect": -11.3},
      {"smiles": "CC(C)=CCN1C[C@H]2CC[C@@H]1CN(S(=O)(=O)c1cccnc1)C2", "Percent Effect": 7.63},
      {"smiles": "CCC[C@H]1CN(S(C)(=O)=O)C[C@@H]1NC(=O)COC(C)C", "Percent Effect": -31},
      {"smiles": "CC(=O)N1C[C@@H](c2ccsc2)[C@@H]2CN(Cc3ccccc3C)CC[C@@H]21", "Percent Effect": -7.95},
      {"smiles": "O=C(c1cscn1)N1CC[C@H]2[C@@H]1CCC(=O)N2c1ccccc1", "Percent Effect": -9.46},
      {"smiles": "O=C(C1CCC1)N1CCO[C@H]2[C@H](OCCCn3cccn3)CC[C@@H]21", "Percent Effect": -40.4},
      {"smiles": "COC(=O)CNC(=O)c1nc(-c2ccccc2OC)c2cnccn12", "Percent Effect": 118},
      {"smiles": "CC(=O)NCC(=O)N1C[C@H](OCc2cccnc2)[C@H]2COC[C@H]21", "Percent Effect": -10.5},
      {"smiles": "CC(C)OCc1ncn2c1CN(Cc1ccc(F)cc1)CCC2", "Percent Effect": -26.5},
      {"smiles": "O=C(c1ccsc1)N1CCN2C[C@H](OCc3ccccn3)C[C@H]2C1", "Percent Effect": -2.94}
    ]}
  ]
}
